From PubChem
Rows were chosen to be rich in hits. Some 12% of all compounds tested hit in one or more screens of this group.
HP1b binding inh – inhibitors of HP1-beta chromodomain binding to methylated histone tails; P83916; AlphaScreen HP1-beta / biotin-H3K9me3 peptide binding; Potency, µM (series often up to 114 µM), for the others: at the highest dose activity change, negative = inhibition, actives largely listed as inhibitors; actives 0.56% (n = 390,000); AID 540317; further: nearly all actives have a fitted effect of over 70% in size
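Compound inhibition of the preformed complex between 50 nM HP1-beta and 50 nM biotinylated H3K9me3 peptide was read by AlphaScreen. Buffer was PBS pH 7.4 with 0.01% Tween-20. Incubations ran 30 min at room temperature, with 10 ug/mL donor/acceptor beads.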
G9a inh – inhibitors of human histone lysine methyltransferase G9a; Q96KQ7; G9a H3K9 monomethylation, AlphaScreen, 2 h; Potency, µM (top dose mostly 102 µM), without a hit: top-dose activity, negative = inhibition, actives largely listed as inhibitors; actives 8.8% (n = 350,000); further: on the % scale 0 is the no-effect control and ±100 the full control effect; nearly all actives have a fitted effect of over 75% in size
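Quantitative HTS format: methyltransferase activity on a biotin-tagged H3K9 peptide is measured by AlphaScreen, using a rabbit anti-monomethyl-H3K9 antibody with streptavidin donor and anti-IgG acceptor beads. Final levels are 20 nM enzyme, 500 nM peptide, 20 uM SAM; 2 h RT.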
L3MBTL1 inh – blocks human L3MBTL1; Potency, µM (top dose mostly 57.1 µM), for inactives: at the highest dose activity, negative = inhibition, actives largely listed as inhibitors; AID 485360; AlphaScreen L3MBTL1–H3K9me1 peptide binding; actives 0.66% (n = 230,000); further: on the % scale 0 is the no-effect control and ±100 the full control effect; nearly all actives have a fitted effect of over 60% in size
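L3MBTL1 50 nM + b-AHA-H3(1-15)K9me1 75 nM, 30 min RT; compound added, 30 min RT; streptavidin donor/Ni-chelate acceptor beads 10 ug/mL each final, 30 min RT dark; AlphaScreen read.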
BAZ2B block – blocks human BAZ2B; Q9UIF8; AlphaScreen BAZ2B-H3K14Ac peptide displacement; Potency, µM (top dose mostly 114 µM), inactives show at the highest dose activity change, negative = inhibition, hits mostly inhibitors; actives 4.4% (n = 360,000); AID 504333; further: on the % scale 0 is the no-effect control and ±100 the full control effect; nearly all actives have a fitted effect of over 60% in size
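Compounds, titrated to a top concentration of 110 uM, were incubated 30 min at room temperature with preformed BAZ2B/acetyl-K14 H3 peptide complex (50 nM each). Proximity signal was measured by AlphaScreen after 20 min with beads.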
JMJD2A Tudor inh – inhibitors of human JMJD2A Tudor domain; O75164; AlphaScreen JMJD2A-Tudor / H3K4me3 peptide binding; Potency, µM (top dose mostly 114 µM), for inactives: top-dose activity change, negative = inhibition, hits mostly inhibitors; actives 4.4% (n = 390,000); AID 504339; further: on the % scale 0 is the no-effect control and ±100 the full control effect; nearly all actives have a fitted effect of over 50% in size
Sfp inh – inhibitors of Bacillus subtilis Sfp phosphopantetheinyl transferase | Biochemical Sfp PPTase activity, qHTS | Potency, µM, for inactives: largest response in the series, negative = inhibition, most hits filed as inhibitors | actives 3.5% (n = 310,000);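 further: the enzyme is Sfp with the accession as filed and its product quenches rhodamine fluorescence; 0% = enzyme reaction without inhibitor and -100% = no enzyme wells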
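Fluorescence-quenching assay with 15 nM Sfp, 5 uM rhodamine-CoA and 12.5 uM BHQ-2-labelled ybbR peptide in pH 7.6 Hepes/MgCl2 buffer. Enzyme was pre-incubated with compound for 15 min at room temperature. Rate was taken from the 30-min fluorescence change (525/598 nm).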
* = called active by the depositor; ? = inconclusive; . = no result given; [ ] = dose if it differs, or a comment. The call rests on the fitted dose curve; in most records, active means well fitted curve in the direction sought with a large enough effect; inconclusive means small, poorly fitted or top-dose-only effect, or another doubt; inactive means no such curve, though single readings can be large; an effect the other way counts as inactive or inconclusive. Potency means the concentration at half of the fitted maximal effect.

SMILES	HP1b binding inh	G9a inh	L3MBTL1 inh	BAZ2B block	JMJD2A Tudor inh	Sfp inh
C=CCn1c(SCC(=O)N2CCCCC2)nnc1-c1ccncc1	24.1%	18.2%	8.9%	-16.7%	-13.0%	25.7%
S=C(NCc1ccccn1)Nc1ccc(Cl)c(Cl)c1	17.5%	.	3.5%	-6.1%	-13.1%	-29.4%
O=C(c1ccccc1)c1ccc(NCCCn2ccnc2)c([N+](=O)[O-])c1	?	-7.9%[2.33 µM]	.	39.8µM*	39.8µM*	5.6%
Cc1ccc(NC(=O)Cn2c(CCC(=O)O)ccc2-c2cccs2)cc1Cl	14.2%	44.7µM*	.	?	?	39.8µM*
CC(=O)Nc1ccc(S(=O)(=O)NCCc2cn3nc(C)c(C)nc3n2)cc1	54.8%	8.91µM*	.	-14.5%	13.2%	13.4%
CC1CCN(S(=O)(=O)c2ccc(NC(=O)Cc3ccc(S(=O)(=O)N4CCOCC4)s3)cc2)CC1	28.3%	4.0%[0.501 µM]	-1.7%	-28.6%	-9.9%	.
Cc1cc2c(=Cc3ccc(N(C)C)cc3)c3ccccc3n2[n+]1C	31.6µM*	.	.	.	44.7µM*	.
NC(C(=O)O)[C@@H]1CC(Cl)=NO1 (stereo not given in full)	.	-33.8%[2.33 µM]	.	.	.	-19.2%
Cc1ccn2c(Nc3ccccc3C)c(-c3ccc(N4CCOCC4)cc3)nc2c1	-7.7%	10µM*	.	?	44.7µM*	.
Cc1ccc(S(=O)(=O)N(C)CC(=O)Nc2ccccc2N2CCCC2)cc1	11.2%	-2.0%[12.7 µM]	-10.3%	?	-25.0%	.
Cc1ccc(Cl)cc1-n1c(CCC(=O)O)ccc1-c1cccs1	-0.1%	11.2µM*	.	?	?	.
CN1CCN(CCCNC(=O)c2ccc3c(c2)N(Cc2ccccc2)CCS3)CC1	6.4%	79.4µM*	.	-11.7%	?	-14.6%
CC(Oc1ccc(F)cc1)C(=O)Nc1cc(C(F)(F)F)ccc1-n1cncn1 (stereo not given)	32.9%	56.2µM*	10.5%	8.5%	-0.7%	.
COc1ccc(Cl)cc1S(=O)(=O)N1CCC(C(=O)N2CCOCC2)CC1	6.4%	.	.	2.0%	-14.6%	2.6%
NC1=NC(c2cccc(Cl)c2)n2c(nc3ccccc32)N1 (stereo not given)	19.2%	-10.3%[59 µM]	.	-36.3%	-19.6%	.
CCCSc1nc(NCc2ccco2)c2c3c(sc2n1)COC(C)(C)C3	25.5%	12.0%[12.7 µM]	-0.6%	?	?	-26.8%
Cc1cc(C(=O)NNC(=O)c2cccc(C(F)(F)F)c2)no1	19.3%	1.0%	5.0%	4.7%	-8.6%	7.5%
[O][C@H]1[C@@H](O)[C@@H](CO)O[C@@H](O[C@@H]2[C@@H]3OC[C@H]2O[C@H](O[C@@H]2[C@@H](O)[C@H](C[C@@H]4[C@@H]5OC[C@H]4O[CH][C@@H]5O)O[C@H](CO)[C@@H]2OS(=O)(=O)O)[C@@H]3OS(=O)(=O)O)[C@@H]1O	.	15.8µM*	.	.	.	4.6%
Nc1nnc(CSCc2ccc(Cl)cc2Cl)s1	8.7%	?	-3.6%	3.8%	-4.3%	14.8%
Cc1ccc(-c2cccc(NC(=O)C3C4C=CC(C4)C3C(=O)O)c2)o1 (stereo not given)	16.0%	?	.	?	-32.9%	35.5µM*
COC(=O)c1c(NC(=O)c2cccc([N+](=O)[O-])c2)sc(C(N)=O)c1C	-16.3%	.	0.4%	-14.2%	-18.8%	44.7µM*
CC(C)(CNC(=S)NCCc1ccccc1)CNC(=S)NCCc1ccccc1	-19.0%	10µM*	-10.7%	?	?	-17.3%
O=C(NC1(C(F)(F)F)NC(=O)N(Cc2ccco2)C1=O)c1cccs1 (stereo not given)	-9.6%	?	-3.1%	-5.7%	-22.3%	35.5µM*
Cc1ccsc1-c1nc(-c2ccccc2)c(-c2ccccc2)[nH]1	20.0%	42.7%[12.7 µM]	2.8%	-2.2%	7.4%	11.0%
Cc1ccc(-c2cc3nc(-c4ccccc4)cc(C(F)(F)F)n3n2)cc1	37.9%	1.6%[59 µM]	.	4.3%	31.8%	.
SMILES	HP1b binding inh	G9a inh	L3MBTL1 inh	BAZ2B block	JMJD2A Tudor inh	Sfp inh
CN1C[C@@H]2[C@@H]3C(=O)N(Cc4ccccc4)C(=O)[C@@H]3[C@](C)(C1=O)N2C(=O)c1ccc(Cl)cc1	28.6%	.	-2.5%	.	-16.8%	.
CC(C)CN(C(=O)c1ccc(C(F)(F)F)cc1)c1c(N)n(CC(C)C)c(=O)[nH]c1=O	34.1%	-7.2%	.	1.9%	-23.2%	3.9%
O=C(O)CCn1cc(/C=C2\NC(=S)N(c3ccccc3)C2=O)c(-c2ccc(Br)cc2)n1	0.8%	20µM*	-6.3%	.	?	11.9%
N#CC1=C(N)C(C#N)(C#N)C(c2ccc[nH]2)C2CCCC=C12 (stereo not given)	6.5%	35.5µM*	-7.6%	-14.4%	-31.3%	56.2µM*
CCCCCCCCS(=O)c1sc2nc3c(cc2c1N)CCCC3 (stereo not given)	21.7%	.	.	.	-14.2%[57.1 µM]	.
O=C1Cc2ccccc2C(c2ccc(Br)cc2)N1 (stereo not given)	33.1%	0.3%[59 µM]	.	-19.6%	-23.3%	9.1%
COc1ccc(S(=O)(=O)NCc2ccc3c(c2)CCN3C(=O)c2ccc(C)cc2)cc1Cl	46.0%[57 µM]	-6.2%[59 µM]	.	23.0%	-8.4%	.
COC(=O)c1ccc(N2CCc3ccccc32)c([N+](=O)[O-])c1	?	15.8µM*	.	7.94µM*	14.1µM*	-10.1%
Cc1ccc(N/C=C/C(=O)c2cccs2)cc1C	61.7%	-0.9%	17.8%	-0.1%	1.4%	50.1µM*
Cc1ccc2c(C)c(C(=O)N(Cc3ccncc3)CC3CCCO3)oc2c1C (stereo not given)	14.2%	.	.	-10.0%	-28.5%	-3.8%
Cc1c(C(=O)OCc2ccccc2)[nH]c2c1C(=O)CC(c1ccc(N(C)C)cc1)C2 (stereo not given)	26.7%	1.7%[59 µM]	.	1.1%	-9.6%	.
